Source: PubChem (several laboratories)
Most compounds without a hit are left out; they make up all but 2.7% or so of the library.
Shn3 inh set2 – inhibitors of Schnurri-3 3'UTR reporter in osteoblasts; 0.52% of 360,000 active; Clone20 osteoblast Shn3 3'UTR firefly luciferase, 24 h; inhibition, % at 12.5 µM; AID 588674;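 active = mean inhibition of at least 75% with every replicate also reaching 75%; inconclusive = mean inhibition at least 75% but some replicate below; inactive = mean inhibition below 75%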;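 note: 0% = median of neutral control wells and 100% = pilot-screen positive control compound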
Peg3 prom inh-1 – reduces Peg3 promoter-driven luciferase expression in HeLa | AID 588405 | 1.7% of 360,000 active | inhibition, % at 20 µM | HeLa PEG-Prom luciferase reporter, luminescence, overnight;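 active = inhibition of at least 50% at 20 µM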
HIF-2a block – HIF-2a inhibition; 786-0 RCC cells HIF-2a reporter, luciferase luminescence, overnight; AID 624352; 0.72% of 360,000 active; inhibition, % at 18.8 µM;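 active = inhibition of the luminescence signal of 40% or more relative to plate controls, in a single-dose primary screen at 18.75 µM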
KKLEB cytotox – counter-screen for CF NF-kB inhibitors: cytotoxicity; KKLEB CF airway cells viability, ATPlite luminescence, overnight; hits give low values; cells stimulated with P. aeruginosa culture filtrate; activity change (cytotoxicity), % at 5 µM; 0.36% of 360,000 active;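 active = corrected activity change at or below -50% at 5 µM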
TRPM1 prom inh – MITF TRPM1 promoter inhibition in SK-MEL-5 cells; SK-MEL-5 TRPM1 promoter luciferase, 24 h; AID 488899; inhibition, % at 12.5 µM; 0.83% of 330,000 active;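 active = mean inhibition across replicates of 60% or more, whatever share of single replicates reaches that level; inconclusive = some that reach 60%, reason not given; inactive = mean inhibition across replicates below 60%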
CF NFkB inh – blocks PAF-induced NF-kB reporter in cystic fibrosis cells; KKLEB NF-kB-GFP reporter, GFP fluorescence overnight; inhibition, % at 5 µM; 0.86% of 360,000 active; AID 588850;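 active = at least 50% inhibition at 5 µM, scaled per plate between neutral and stimulator controls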;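 note: PAF is a Pseudomonas aeruginosa culture filtrate used as stimulus; plate controls were PAF-stimulated DMSO wells for no effect and unstimulated DMSO wells for full effect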
Peg3 prom inh-2 – Peg3 promoter inhibition confirmation. inhibition, % at 20 µM. shares compounds with Peg3 prom inh-1. AID 602417. HeLa PEG-Prom luciferase reporter, luminescence, overnight. 84% of 1,300 active;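 active = at 20 µM dose, 40% or more inhibition averaged across four replicates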
CF NFkB conf – confirmation of cystic fibrosis induced NF-kB inhibitors | shares compounds with CF NFkB inh | KKLEB CF airway cells, PAF-induced NF-kB-GFP fluorescence, overnight | inhibition, % at 5 µM | 64% of 1,300 active; in the data active = inhibition above about 40%;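 note: stimulus PAF is a Pseudomonas aeruginosa filtrate and not platelet activating factor; plate controls were DMSO wells with stimulus for no effect and unstimulated DMSO wells for full effect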
Mdm2-MdmX confirm – confirmation of inhibitors of human Mdm2/MdmX interaction, set 2; shares compounds with HIF-2a block; 99% of 740 active; inhibition, % at 8 µM; SaOS-2 split-luciferase Mdm2/MdmX complementation, luminescence;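 active = mean inhibition of the luminescence signal across two replicates at or above 26 percent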
Target sequence (O15151 whole entry, looked up): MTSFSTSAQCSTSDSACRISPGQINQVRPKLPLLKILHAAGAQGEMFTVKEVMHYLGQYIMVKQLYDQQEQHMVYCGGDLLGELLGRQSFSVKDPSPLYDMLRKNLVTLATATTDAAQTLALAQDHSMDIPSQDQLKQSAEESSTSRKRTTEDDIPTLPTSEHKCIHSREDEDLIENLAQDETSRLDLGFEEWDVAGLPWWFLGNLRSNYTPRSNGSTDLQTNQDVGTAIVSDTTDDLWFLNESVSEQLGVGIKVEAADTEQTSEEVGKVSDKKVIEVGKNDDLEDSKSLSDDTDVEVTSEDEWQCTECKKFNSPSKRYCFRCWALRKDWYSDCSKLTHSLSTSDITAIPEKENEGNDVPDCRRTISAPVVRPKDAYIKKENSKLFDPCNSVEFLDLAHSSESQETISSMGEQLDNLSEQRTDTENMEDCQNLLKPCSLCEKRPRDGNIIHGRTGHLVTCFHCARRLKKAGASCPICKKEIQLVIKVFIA
Target sequence (Q00987 whole entry, looked up): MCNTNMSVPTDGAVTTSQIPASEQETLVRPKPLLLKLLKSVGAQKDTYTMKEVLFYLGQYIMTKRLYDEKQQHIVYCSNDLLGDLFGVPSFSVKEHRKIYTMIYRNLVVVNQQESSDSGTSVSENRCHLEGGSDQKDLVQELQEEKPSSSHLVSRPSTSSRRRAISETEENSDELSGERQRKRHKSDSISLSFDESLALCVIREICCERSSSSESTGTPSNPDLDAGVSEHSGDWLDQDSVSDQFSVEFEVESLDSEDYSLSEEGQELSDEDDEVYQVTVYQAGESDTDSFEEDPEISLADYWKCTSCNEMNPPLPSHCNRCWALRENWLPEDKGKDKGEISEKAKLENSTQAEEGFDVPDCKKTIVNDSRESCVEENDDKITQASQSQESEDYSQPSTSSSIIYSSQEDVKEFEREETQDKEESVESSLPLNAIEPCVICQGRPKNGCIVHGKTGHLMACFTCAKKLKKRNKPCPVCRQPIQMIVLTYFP
HIF-2a conf – HIF-2a inhibition, single concentration confirmation | inhibition, % at 18.8 µM | shares compounds with HIF-2a block | 786-0 RCC cells, HIF-2a luciferase reporter luminescence, overnight | AID 651580 | 56% of 1,800 active;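 active = mean inhibition across four replicates of at least 40 percent at the single tested concentration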
HIF-1a counter – inhibits HIF-1a reporter, a counter-screen for HIF-2a inhibitors; inhibition, % at 18.8 µM; MiaPaCa-2 HIF-1a luciferase reporter, desferoxamine, overnight; shares compounds with HIF-2a block; AID 651589; 72% of 1,800 active;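 active = mean inhibition of the reporter signal across four replicates at the single tested dose of 50% or more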
Active calls of the source: *; ? = inconclusive; · = no result shown.

SMILES | Shn3 inh set2 | Peg3 prom inh-1 | HIF-2a block | KKLEB cytotox | TRPM1 prom inh | CF NFkB inh | Peg3 prom inh-2 | Mdm2-MdmX confirm | HIF-2a conf | HIF-1a counter | others
Cc1ccc(S(=O)(=O)N2C[C@H]3N(C(=O)OC(C)C)N(C(=O)OC(C)C)C[C@H](OC(=O)NCC4CCCCC4)[C@@]3(O)C2)cc1 | 27 | 25 | -50 | 9 | · | 13 | · | · | · | ·
O=C(CCl)N1N=C(c2ccco2)CC1c1cccs1 (stereo unspecified) | -4 | 90* | 40* | -20 | 74* | 58* | 78* | · | -6 | 73* | CF NFkB conf=27
CN(C)CCN(C(=O)c1ccc(S(=O)(=O)N2CCCC2)cc1)c1nc2ccc(Br)cc2s1 | -7 | -99 | -98 | -1 | -27 | 8 | · | · | · | ·
C=C1C(=O)N(C)CCC1C(CC)C(=O)OC (stereo unspecified) | 18 | -8 | 6 | 10 | · | -8 | · | · | · | ·
O=C(Cn1ncc2c([nH]c3ccccc32)c1=O)NCCc1ccc(Cl)cc1 | -9 | 4 | 14 | -6 | 7 | 1 | · | · | · | ·
CCC(=O)Nc1ccc(-c2ccc(N3CCC(C)CC3)nn2)cc1 | -19 | -144 | -217 | 1 | -90 | -8 | · | · | · | ·
C[C@H](O)[C@@H]1C(=O)N2CCc3c([nH]c4ccccc34)[C@@H]2C[C@@H]1N(C)Cc1ccc(Cl)cc1 | -17 | 10 | -14 | -11 | · | 5 | · | · | · | ·
COc1ccc(-c2ccc(C(=O)Nc3ccc(OC)nc3)c3occc23)c(C)c1 | 13 | -63 | -131 | -15 | · | -15 | · | · | · | ·
C/C=C/c1cccc(-c2nc(C(=O)NC3CCC3)cc3c2[C@H](CCO)N(S(=O)C(C)(C)C)C3)c1 (stereo partly specified) | 4 | 10 | 18 | -6 | · | -12 | · | · | · | ·
CCC(=C(c1ccccc1)c1ccc(OCCN(C)C)cc1)c1ccccc1 | 15 | 7 | 2 | -5 | · | -11 | · | · | · | ·
COc1ccccc1N(C(=O)CCl)c1cn(C(C)=O)c2ccccc12 | 48 | 67* | 48* | -102* | 63* | 89* | 72* | 103* | 44* | 49
O=[N+]([O-])c1cc(Cl)cc(/C=N\Nc2ccccn2)c1O | 89* | 55* | 8 | -93* | 58 | 85* | 55* | 88* | · | ·
C(=NN1CCCCCC1)c1ccc2ccccc2n1 | 86* | 91* | 87* | -84* | 93* | 2 | 96* | · | 97* | 103*
O=C(O)c1cccc(N/N=C/c2cccs2)c1 | 66 | 83* | 82* | 6 | 77* | -27 | 68* | · | 86* | -5
O=C(CSc1nc2ccccc2s1)N1CCCCC1 | -82 | -243 | -290 | 18 | -75 | -5 | · | · | · | ·
CCOCCCNC(=O)c1cc2c(-c3ccc(Cl)cc3)nn(C)c2s1 | 16 | 11 | 18 | -15 | 12 | -36 | · | · | · | ·
Cc1nc(Sc2nnnn2C)c2c3c(sc2n1)CCC3 | 25 | 55* | 55* | -3 | 87* | 52* | 29 | · | 28 | -9 | CF NFkB conf=33
CC(=O)C(=Cc1cccc(C#N)c1)C(=O)c1ccccc1 | 22 | 104* | 94* | -7 | · | 56* | 19 | · | 28 | 87* | CF NFkB conf=-61
O=C(O)c1ccc(NC(=S)NC(=O)c2ccc3ccccc3c2)cc1 | -14 | -173 | -142 | 0 | -3 | 5 | · | · | · | ·
CCCS(=O)(=O)c1cnc(C2COc3ccccc3O2)nc1N (stereo unspecified) | 63 | 88* | 81* | -8 | 72* | -4 | 77* | · | 89* | 90*
Cc1ccc(/C=C2\SC(=S)N(CCCC(=O)Nc3ccccn3)C2=O)cc1 | 72 | 53* | 84* | 1 | 79* | 16 | 75* | 93* | · | ·
Cc1ccc(-c2csc(C(O)c3cccc(Cl)c3)n2)cc1C (stereo unspecified) | 1 | 10 | -26 | 5 | · | -1 | · | · | · | ·
Cc1cc2sc3ccc(C#CC4(O)CCCCC4)cc3c(=O)c2cc1C | 94* | 99* | 93* | -40 | 96* | -4 | 97* | 101* | 97* | 103*
O=C(CN1C(=O)c2ccccc2S1(=O)=O)c1ccc2c(c1)OCCO2 | · | 108* | 90* | -4 | 88* | 6 | 96* | 100* | 98* | 104*
COc1ccc(-n2cccc2/C=C/[N+](=O)[O-])cc1 | 32 | 1 | 35 | 17 | 43 | -13 | · | · | · | ·
SMILES | Shn3 inh set2 | Peg3 prom inh-1 | HIF-2a block | KKLEB cytotox | TRPM1 prom inh | CF NFkB inh | Peg3 prom inh-2 | Mdm2-MdmX confirm | HIF-2a conf | HIF-1a counter | others
Cc1nn(C(C)(C)C)c(C)c1/C=N/OC(=O)Nc1ccc(Cl)cc1 | · | 96* | 91* | -56* | 79* | 1 | 95* | 101* | 96* | 103*
COc1ccc2[nH]cc(C(=O)CCl)c2c1 | -53 | 107* | 33 | -40 | 91* | 82* | 97* | 102* | · | · | CF NFkB conf=113*
CC(C)(C)c1ccc(Cn2c(=O)cnc3ccccc32)cc1 | 81 | 86* | 62* | -11 | 49 | 25 | 77* | · | 66* | 86*
Cc1cccc(/C=N/Nc2ccc3ccccc3n2)c1 | 49 | 67* | 52* | -48 | 76* | -21 | 70* | · | 88* | 90*
CN1OC[C@@H]2CN[C@H](c3ccc(-c4cc5ccccc5o4)cc3)C[C@@H]21 | 85 | 89* | 90* | -46 | · | -4 | 90* | · | 96* | 98*
O=C(COc1ccc(S(=O)(=O)N2CCOCC2)cc1)N1CCc2ccccc2C1 | 12 | -2 | 20 | -4 | 1 | 4 | · | · | · | ·
COc1ccc(NC(=O)Nc2ccc3c(c2)C(=O)N([C@H](C)CO)C[C@@H](C)[C@@H](CN(C)C(=O)C2CCCCC2)OCCCC[C@H](C)O3)cc1 | 3 | 6 | 2 | -1 | · | 20 | · | · | · | ·
Cc1cc(N2CCN(C)CC2)ccc1NC(=O)c1c2c(nc3ccccc13)CCN(Cc1ccccc1)C2 | 39 | 109* | 27 | -76* | 87* | 10 | 87* | 102* | · | ·
CCCC(=O)NC(c1ccccc1Cl)c1ccc2cccnc2c1O (stereo unspecified) | ? | 53* | 4 | -8 | · | 13 | 62* | 91* | · | ·
Cc1cc(N/N=C/c2ccccc2O)nc(-c2ccccc2O)n1 | 2 | -81 | -32 | 3 | 6 | -39 | · | · | · | ·
